WT yeast gro inh – growth inhibition of WT yeast, mitochondrial fusion screen | mitochondrial fusion phenotypic screen, WT strain | actives 2.1% (n = 190,000) | AID 1362 | inhibition, % at 10 µM; in the data active = inhibition above about 58%; tested in S. cerevisiae
CHOP inhibitor – inhibitors of CHOP induction in ER stress response; CHO-K1 CHOP-promoter luciferase, tunicamycin-induced, 15-18 h; inhibition, % at 10 µM; actives 3.8% (n = 220,000); AID 2732;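 active = compounds that reduced the stress-induced luciferase reporter signal by more than about 70% of percent inhibition, limit read from the data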
Lmaj promast – inhibitors of Leishmania major promastigote growth. Leishmania major promastigotes, resazurin fluorescence viability. inhibition, % at 10 µM. actives 9% (n = 200,000); in the data active = inhibition above about 50%;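 also: promastigotes grown with compound for 44 hours at 28 °C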
Arbovirus inh – arbovirus infection inhibition. arbovirus infection cell-based antiviral screen. inhibition, % at 10 µM. actives 0.37% (n = 200,000); in the data active = inhibition above about 30%
Hits are given with their value; - = inactive; . = no result given. This is a sample that favours compounds with a hit; in the whole collection about 12% have one here.

SMILES | WT yeast gro inh | CHOP inhibitor | Lmaj promast | Arbovirus inh
COc1ccccc1CN1CCN(Cc2nc(Cc3ccccc3)no2)CC1 | - | - | - | -
Cc1ccccc1NC(=O)c1cc(C(=O)c2cc(Cl)ccc2O)cn(-c2ccccc2C)c1=O | - | 70 | 61 | -
CCOC(=O)c1c(C)oc2cc(Cl)c(O)c(CN(C)C)c12 | . | - | . | .
Cc1cc(Cl)c(S(=O)(=O)N2CCN(c3ccccn3)CC2)cc1OCC(=O)NC1CCCCC1 | . | - | . | .
Nc1ccccc1C(=O)NNC(=O)C(=O)/C=C(\O)c1ccccc1 | . | - | . | .
CC(C)C(c1nnnn1C1CCCCC1)N1CCN(c2ncccn2)CC1 (stereo not given) | - | - | - | -
CC(=O)C(=Nc1ccccc1Cl)NNc1ccc(Cl)cc1 | 60 | - | 93 | -
C=C(C)CNC(=S)NNC(=O)CCn1c2ccc(Cl)cc2c2cc(Cl)ccc21 | - | - | - | -
COc1ccc(-c2cc(C(F)F)n3ncc(C(=O)Nc4cccc(S(=O)(=O)N5CCOCC5)c4)c3n2)cc1 | - | - | 65 | -
O=C(NN1CCOCC1)c1cc(-c2ccc(Br)cc2)nc2ccccc12 | - | - | 58 | -
c1ccc(CNc2ncnc3scc(-c4cccs4)c23)nc1 | - | 72 | - | -
CC(=O)O[C@]1(C(C)=O)CC[C@H]2[C@@H]3C=C(Cl)C4=CC(=O)[C@@H]5C[C@@H]5[C@]4(C)[C@H]3CC[C@@]21C | . | - | . | .
Nc1c(C(=O)NCc2ccc(F)cc2)c2nc3ccccc3nc2n1CCCN1CCOCC1 | - | - | 100 | -
O=C(CSc1ccc(F)cc1)NC(=O)NCc1ccccc1 | - | - | - | -
Cc1ccc(C(C)C)c(OC(=O)/C=C/c2ccccc2)c1 | 79 | - | - | -
CCCC1CCc2c(sc(N)c2C(N)=O)C1 (stereo not given) | - | - | - | -
Cc1nc(Nc2ccc(Cl)c(Cl)c2)sc1C(=O)Nc1ccccc1 | - | 96 | - | -
COc1ccc(C(=O)NN2CC(O)=C(c3nc4ccccc4n3C)C2=N)cc1OC | - | - | - | -
O=C1Nc2ccccc2/C1=C/c1cnc(-c2ccccc2)[nH]1 | . | - | . | .
C/C(=N/NC(=O)CNC(=O)Cc1ccc(Cl)cc1)c1ccco1 | . | - | . | .
N#Cc1c(N)nc2c(c1-c1ccc3c(c1)OCO3)CCCCCC2 | - | 86 | - | -
CCCCNCCCOc1cccc(Cl)c1Cl | - | - | 100.5 | -
CSc1ccc(NC(=O)Nc2cc(C)ccn2)cc1 | . | - | . | .
C/C(Cl)=C\C[N+](C)(C)CC(=O)OCCc1ccccc1 | . | - | . | .
NS(=O)(=O)c1ccc(N=Nc2c(O)ccc3ccccc23)cc1 | - | 74 | - | -
SMILES | WT yeast gro inh | CHOP inhibitor | Lmaj promast | Arbovirus inh
CC(=O)Nc1nnc(-c2ccco2)o1 | - | - | - | -
CCOC(=O)c1cc(C(=O)OCC)cc(-n2c(C)cc(C(=O)CN3CCOCC3)c2C)c1 | - | - | 93 | -
CN(CCN(C)C(C)(C)C)C(=O)C(c1ccccc1)c1ccccc1 | . | - | . | .
C=CCNC(=O)c1onc(CCl)c1C(=O)OC | - | - | 101 | -
Cc1ccc(C(=O)N2CCN(c3ncnc4c3cnn4-c3ccccc3)CC2)cc1 | . | . | 53 | .
COc1cc(OC)cc(-c2cc3nc(C)c(CCC(=O)O)c(C)n3n2)c1 | - | 95 | - | -
COc1ccc(C(=O)C2CCCN(C(=O)c3cc(C(C)C)no3)C2)cc1F (stereo not given) | - | - | - | -
CCCC(=O)Nc1cc(Cl)ccc1N1CCN(C(=O)CC)CC1 | - | - | - | -
COc1ccc([N+](=O)[O-])cc1NC(=O)C(C)c1ccccc1 (stereo not given) | - | - | - | -
Cc1ccc(NC(=O)C(C)c2ccc([N+](=O)[O-])cc2)cc1Cl (stereo not given) | - | - | 56 | -
COc1ccc(/C=C/C2=CCN(Cc3ccc(OC)cc3)CC2)cc1 | - | - | 91 | -
COC(=O)CSCC(=O)Nc1nnc(-c2ccccc2C)s1 | - | - | - | -
Cc1ccc(OCCC(=O)Nc2ccc(F)c(F)c2)cc1 | - | - | - | -
Cc1ccccc1NC(=O)CSc1ccsc1[N+](=O)[O-] | - | - | - | -
Cc1cc(N2C(=O)C3CC=CC(C)C3C2=O)no1 (stereo not given) | - | - | - | -
COc1ccc2nc(NC(=O)c3cc(S(=O)(=O)N4CCOCC4)ccc3C)sc2c1 | - | - | 55.6 | -
Fc1ccc(CN2CCCN(Cc3nc(-c4ccc5c(c4)OCO5)no3)CC2)cc1 | - | - | 95.3 | -
CCOc1ccc(NC(=S)NCCCn2ccnc2)cc1 | - | - | 83 | -
Cc1nc(S(=O)(=O)Nc2ccccc2C(=O)NCC2CC2)cn1C | . | - | . | .
Cc1ccc(/C=C/c2ccc(=O)n(Cc3ccc(F)cc3)n2)cc1 | - | 79 | - | -
COC(=O)c1ccc(S(=O)(=O)N2CCCCCC2)n1C | . | - | . | .
O=C(Nc1cccn(Cc2c(F)cccc2Cl)c1=O)NC1CCCCC1 | - | - | 80 | -
CCc1c(C)nc2ncnn2c1NCCc1ccc(Cl)cc1 | - | 71 | - | -
COc1ccc(-c2ccc(/C=N/N3C(=O)C4C5C=CC(C6CC56)C4C3=O)o2)c([N+](=O)[O-])c1 (stereo not given) | - | - | - | -
Cc1ccc(Nc2c([N+](=O)[O-])ccc3c2=NC2(CCCCC2)N=3)cc1 | - | - | 51 | -
SMILES | WT yeast gro inh | CHOP inhibitor | Lmaj promast | Arbovirus inh
Cc1cc(C(=O)N/N=C/C=C/c2ccccc2)n[nH]1 | . | - | . | .
Clc1ccc(Sc2cnc3ccccc3n2)cc1 | - | 76.2 | - | -
CC(NCc1ccccc1)c1ccccc1O (stereo not given) | . | - | . | .
CC(C)(C)c1ccc(C(=O)NNc2ncccc2-n2cccc2)cc1 | . | - | . | .
COc1ccc(S(=O)(=O)Nc2ccccc2OC)cc1NC(=O)Cc1cccs1 | - | - | 100 | -
Oc1ccccc1N=Nc1ccccc1O | - | 73 | 100 | -
NC(=O)c1c(NC(=O)CCCC(=O)O)sc2c1CCCCCC2 | - | - | - | -
CC(=O)C1=C(C)NC(C)=C(C(C)=O)C1c1ccc(-c2ccccc2Cl)o1 | - | - | - | -
CCCN1CCN(c2ncnc3c2nnn3Cc2ccccc2)CC1 | - | . | 97.3 | -
COc1cccc(CSc2nc3ccccc3cc2C=O)c1 | - | - | 97 | -
CC(C)(C)C1CCC(=NNC(=O)CN(c2ccccc2)S(=O)(=O)c2ccccc2[N+](=O)[O-])CC1 (stereo not given) | - | - | - | -
C(=N\Nc1nc(N2CCCC2)nc(N2CCCC2)n1)/c1ccncc1 | - | - | - | -
O=C1C2C3C=CC(C4CC34)C2C(=O)N1/N=C/c1ccc(-c2ccc(F)cc2[N+](=O)[O-])o1 (stereo not given) | - | - | - | -
CC(C)CNC(=S)Nc1ccc(Oc2ccccc2)cc1 | 63 | - | - | -
O=C(C1COc2ccccc2O1)N1CCc2ccccc2C1 (stereo not given) | - | - | - | -
Cc1ccc(-c2cc(C(=O)N3CCOCC3)c3ccccc3n2)cc1 | - | - | - | -
